This is a sample that favours compounds with a hit; in the whole collection about 11% have one here.
OTUD3 inh: blocks human OTUD3 ubiquitin-rhodamine cleavage. Q5T2D3. purified OTUD3, Ub-rhodamine fluorescence, 2 h. inhibition, % at 25 µM. 47,000 compounds, 0.7% hits. AID 1645858
Target sequence (Q5T2D3 whole entry, looked up): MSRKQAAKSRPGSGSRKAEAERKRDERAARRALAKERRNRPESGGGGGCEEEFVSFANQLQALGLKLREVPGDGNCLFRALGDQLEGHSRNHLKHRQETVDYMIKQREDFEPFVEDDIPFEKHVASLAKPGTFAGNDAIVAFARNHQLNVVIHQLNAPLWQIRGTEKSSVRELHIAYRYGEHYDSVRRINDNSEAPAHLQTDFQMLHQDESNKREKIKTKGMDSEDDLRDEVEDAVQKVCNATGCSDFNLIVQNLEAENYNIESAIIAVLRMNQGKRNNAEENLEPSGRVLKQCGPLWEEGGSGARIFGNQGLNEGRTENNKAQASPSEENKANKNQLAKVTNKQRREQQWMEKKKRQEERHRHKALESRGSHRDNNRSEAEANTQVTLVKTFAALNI
USP17 inh: blocks human USP17 ubiquitin-rhodamine cleavage | A8MUK1 | purified USP17, Ub-rhodamine cleavage fluorescence, 3 h | inhibition, % at 50 µM | 47,000 compounds, 6.5% hits
USP28 inh: inhibitors of human USP28 deubiquitinase; purified USP28, Ub-rhodamine cleavage fluorescence, 30 min; inhibition, % at 25 µM; 47,000 compounds, 3% hits
USP30 block: inhibitors of human USP30 deubiquitinase; inhibition, % at 25 µM; purified USP30, Ub-rhodamine cleavage fluorescence; 47,000 compounds, 5.3% hits; Q70CQ3; AID 1645860
An asterisk follows results filed as active; x = no result shown. Rule as the data show it: active = inhibition above about 30%; inactive = the rest.

SMILES	OTUD3 inh	USP17 inh	USP28 inh	USP30 block
Cn1nc(-c2nc(-c3ccccc3)no2)c2c1CCN(C(=O)C1CCCC1)C2	5	64*	-6	-15
CN1C[C@@H](NC(=O)Nc2cccc(F)c2)C[C@H]1c1nc(-c2ccc(F)cc2)no1	23	13	16	-24
CC1(C)CC(=O)C2=C(C1)Nc1ccccc1N(C(=O)Cc1ccccc1)C2c1ccc(Cl)cc1 (stereo not drawn)	17	49*	19	29
CCOc1ccccc1-c1noc(CCn2c(=O)[nH]c3ccccc3c2=O)n1	9	10	11	35*
O=C(Nc1nc2c(s1)CCc1ccccc1-2)c1ccc(F)c(Cl)c1	7	9	17	6
Cc1cccc(CNC(=O)CCc2nc3c(C)cccc3c(=O)n2C)c1	1	-7	-11	15
CCN1CCN(C(=O)C2CCN(Cc3ccccc3O)CC2)CC1	-9	-3	-2	-10
O=C(c1ccccc1F)N1CCC(c2[nH]nc3nccnc23)CC1	15	17	19	35*
O=C(Cc1ccccc1)N1CCC(c2nc3c(nnn3Cc3ccc(F)cc3)c(=O)[nH]2)CC1	4	3	16	31*
O=C1CC(c2ccc(O)cc2)c2c(nc(-c3ccccc3)[nH]c2=O)N1 (stereo not drawn)	0	35*	x	x
CC1=C(C)C(c2c(-c3ccc(C)cc3)[nH]c3ccccc23)N(C(C)(C)C)C1=O (stereo not drawn)	4	94*	12	10
CSc1ccccc1NC(=O)c1ccc(-n2cccn2)nn1	9	62*	13	41*
O=C(CN1CCCc2ccccc21)Nc1ccc2c(c1)OCO2	-51	-72	-73	-263
Nc1ncncc1-c1noc([C@@H]2CCCN2Cc2ccc(Cl)cc2)n1	4	0	0	0
O=C(c1nc(-c2cccc3[nH]ccc23)no1)N1CCCC1	6	41*	6	48*
Cc1c(Cc2ccccc2)c(=O)oc2cc3occ(-c4ccc5ccccc5c4)c3cc12	-39	32*	-13	-115
Cn1c(=O)c2c(nc(CN3CCN(c4ccccc4F)CC3)n2Cc2ccccc2Cl)n(C)c1=O	14	9	15	31*
O=C(NCc1noc(C2CCCO2)n1)c1coc(-c2ccccc2)n1 (stereo not drawn)	-1	-20	-7	-6
Cc1nnc(Sc2cc(C(=O)NCc3ccco3)c3ccccc3n2)s1	0	12	-15	-64
COc1ccc(NC(=O)CSc2oc(-c3ccc(C)cc3)nc2S(=O)(=O)c2ccc(Br)cc2)c(OC)c1	5	59*	10	16
CN1CCN(c2ccccc2NC(=O)c2ccc3c(=O)n4c(nc3c2)CCCC4)CC1	4	8	7	21
CS(=O)(=O)N1CC(C(=O)N2C[C@@H](O)[C@H](N3CCCC3)C2)C1	0	3	-5	2
O=C(NCCc1c[nH]c2ccccc12)NCc1ccc(Cl)cc1Cl	14	21	21	32*
COCCN(C)c1nc(C2CCN(c3ccc(C)nn3)CC2)cc2c1ncn2C	-13	-21	-24	-133
Cc1cc2n(n1)CC(C)(C(=O)NCc1ccccc1)N(c1ccc3c(c1)OCCO3)C2=O (stereo not drawn)	7	-14	-4	-16
SMILES	OTUD3 inh	USP17 inh	USP28 inh	USP30 block
CC(=O)c1cccc(NC(=O)N2C[C@@H]3C[C@H]2C[C@@H]3NS(=O)(=O)c2ccccc2)c1	-9	-4	0	-36
CC(=O)c1ccc(NC(=O)C[n+]2cc(-c3ccc(Cl)cc3)n3c2CCC3)cc1	21	67*	23	19
Cn1c(=O)c(C(=O)CN2CCN(c3ccc(O)cc3)CC2)c(N)n(Cc2ccccc2)c1=O	1	59*	26	-1
CC(C)Nc1nc(Sc2ccc(F)cc2)cc(C(F)(F)F)n1	20	18	8	18
COCCCN1Cc2cc3cc(OC)ccc3nc2OCC1=O	4	15	8	5
CCC(=O)Nc1nc2cc(NC(=O)c3cc(OC)c(OC)c(OC)c3)ccc2s1	-32	-44	-23	-130
CN1c2ccccc2-c2ccccc2C12C=Cc1cc([N+](=O)[O-])ccc1O2 (stereo not drawn)	-7	-4	5	-26
O=C(CC(c1ccccc1)c1ccccc1)NCc1ccc(Cl)cc1	1	-3	4	15
CC1CCN(S(=O)(=O)c2ccc3[nH]cc(C(=O)NCc4ccco4)c(=O)c3c2)CC1	5	55*	20	15
Cc1c(C(=O)NCc2ccc(Cl)cc2)sc2ncnc(N3CCCC3)c12	8	18	31*	43*
CCCCCC(=O)N1c2ccccc2NC2=C(C(=O)CC(c3ccc(C(C)(C)C)cc3)C2)C1c1ccncc1 (stereo not drawn)	15	74*	28	25
COc1ccc2[nH]c3c(NCCc4ccccc4OC)ncnc3c2c1	-1	34*	-11	-23
CC(=O)O[C@@H]1OC(=O)[C@](C)(C(C)=O)[C@@H]1C	17	39*	11	33*
Cc1ccc(NC(=O)COc2ccc(-c3nc(C(C)C)no3)cc2)c(F)c1	10	37*	6	32*
O=C(Nc1nnc(-c2ccc(Br)cc2)o1)C(c1ccccc1)c1ccccc1	12	6	12	17
COc1ccc(NCc2cc(=O)n3[nH]c(NCc4ccc(C(C)C)cc4)nc3n2)cc1	26	56*	20	16
O=C(NCC1CC1)c1ncn2c1CN(CC1CC1)S(=O)(=O)c1ccccc1-2	13	4	11	34*
O=S(=O)(C1CC1)N1CCC2(CC1)COCCN(c1cccnc1)C2	3	8	-4	-15
C=C(CC[C@@H](C)[C@H]1CC[C@@H]2[C@]1(C)C[C@@H](O)[C@@]13C[C@@]14C(=O)C[C@H](O)[C@@](C)(C(=O)O)[C@@H]4C(=O)C[C@]23O)C(C)C	0	35*	32*	20
CCCn1c(-c2ccc(CC)cc2)cn2c(-c3ccccc3)c(-c3ccccc3)nc12	17	33*	17	15
CCOc1ccc(S(=O)(=O)N(CC(=O)NCCN2CCOCC2)c2ccccc2)cc1	8	9	14	24
Cc1cccc(CNc2nnc(-c3nnc(C)o3)c3ccccc23)c1	5	5	15	26
Cc1nn(CC(=O)N2CCCCCC2)c(C)c1S(=O)(=O)N(C)C	-7	-3	-6	-7
Cc1cccc(CN2C(=O)c3ccccc3Sc3ccc(C(=O)N4CCC5(CC4)OCCO5)cc32)c1	3	7	9	0
O=C1CN(C(=O)COC(=O)C(c2ccccc2)c2ccccc2)c2ccccc2N1	-5	12	32*	-10
COc1ccc(S(=O)(=O)N(Cc2ccco2)Cc2cc3ccccc3[nH]c2=O)cc1	-7	11	28	42*

Source: PubChem (Buhrlage Lab, Dana-Farber Cancer Institute and Novartis Institutes for BioMedical Research (Cambridge, Mass))
